Molecular target: Neuropilin-1 (Homo sapiens) (UniProt O14786)
Test: blockers of CendR peptide binding to NRP-1 – biochemical, FP and AlphaScreen panel, dose response (AID 651650)
Conditions: NRP-1 b1b2 / RPARPAR peptide binding, FP or AlphaScreen; run 1, at 100 µM (top of the series)

Neuropilin-1 (Homo sapiens), sequence (O14786 whole entry, looked up): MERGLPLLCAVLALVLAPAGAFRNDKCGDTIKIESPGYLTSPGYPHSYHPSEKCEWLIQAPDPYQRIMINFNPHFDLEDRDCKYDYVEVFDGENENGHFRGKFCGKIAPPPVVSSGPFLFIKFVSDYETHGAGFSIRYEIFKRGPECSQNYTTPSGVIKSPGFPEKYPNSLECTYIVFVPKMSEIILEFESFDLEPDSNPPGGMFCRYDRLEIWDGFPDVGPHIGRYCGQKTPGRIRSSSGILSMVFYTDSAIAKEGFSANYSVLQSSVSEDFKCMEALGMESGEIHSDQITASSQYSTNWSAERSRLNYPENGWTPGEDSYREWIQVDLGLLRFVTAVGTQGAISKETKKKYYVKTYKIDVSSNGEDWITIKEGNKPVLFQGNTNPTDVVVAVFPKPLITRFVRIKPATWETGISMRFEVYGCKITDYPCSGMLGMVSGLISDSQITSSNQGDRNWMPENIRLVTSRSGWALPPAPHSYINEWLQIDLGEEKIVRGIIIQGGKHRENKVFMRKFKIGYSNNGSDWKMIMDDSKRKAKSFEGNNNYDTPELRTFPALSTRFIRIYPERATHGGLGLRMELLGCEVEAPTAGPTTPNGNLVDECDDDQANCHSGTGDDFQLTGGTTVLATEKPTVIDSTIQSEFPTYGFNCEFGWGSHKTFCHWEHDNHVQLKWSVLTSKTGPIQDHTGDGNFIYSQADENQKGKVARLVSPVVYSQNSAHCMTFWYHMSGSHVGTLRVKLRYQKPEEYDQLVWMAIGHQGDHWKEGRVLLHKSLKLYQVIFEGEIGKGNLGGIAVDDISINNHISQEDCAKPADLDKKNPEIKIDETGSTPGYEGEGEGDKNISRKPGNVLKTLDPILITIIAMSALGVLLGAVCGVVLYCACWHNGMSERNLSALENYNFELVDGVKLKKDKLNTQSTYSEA

Q: For `CN(Cc1ccccc1)C(=O)c1nc[nH]c1C(=O)N1CCN(C(=O)OC(C)(C)C)CC1`, which inhibition is on record?
A: Its inhibition is 53.3%.

Q: How did the inhibition turn out when `Cc1occc1C(=O)N1N=C(C2CC2)CC1(O)C(F)(F)F` (centres undefined) was run?
A: The inhibition was 35.3%.

Q: For `CCOC(=O)C1CCN(S(=O)(=O)c2ccc3c(c2)CCN3C(=O)C2CCC2)CC1`, which inhibition is on record?
A: The inhibition was 6.43%.

Q: `Cc1ccc(C(=O)Nc2nnc([C@H]3C[C@H](O)[C@@H](CO)O3)s2)cc1` was tested. Which inhibition did it give?
A: Its inhibition is 25.4%.

Q: With `CCC(=O)Nc1nc2nc(-c3ccccc3)cc(-c3ccccc3)n2n1` as the molecule, how does the inhibition read?
A: Its inhibition is 37.2%.

Q: `CCN(CC)C(=O)CSc1nnc(-c2c[nH]c3ccccc23)o1` was tested. Which inhibition did it give?
A: The inhibition was 46.9%.

Q: How did the inhibition turn out when `CCc1ccc(NS(=O)(=O)c2c(C(=O)N3CCCCCC3)c(C)n(C)c2C)cc1` was run?
A: Its inhibition is 31.1%.

Q: How did the inhibition turn out when `CC(O)(c1cccnc1)c1nc(/C=C/c2ccccc2)cs1` (centres undefined) was run?
A: Its inhibition is 42.6%.

Q: `CCN1C(=O)C(=O)c2cc(C)ccc21` was tested. Which inhibition did it give?
A: The inhibition was 13.5%.

Q: How did the inhibition turn out when `O=C(O)c1ccccc1SCC(=O)N1CCCCC1` was run?
A: The inhibition was 52.9%.

Q: `O=C1CCN(Cc2ccccc2)S(=O)(=O)c2ccccc21` was tested. Which inhibition did it give?
A: Its inhibition is 54%.

Q: How did the inhibition turn out when `Cc1ccc(N(C(=O)c2ccc(CN3CCOCC3)o2)C(C(=O)NCCC(C)C)c2cccs2)c(C)c1` (centres undefined) was run?
A: Its inhibition is 16%.

Q: For `Cc1ccccc1Oc1ccc2c(c1)[C@@H]1C[C@H](N(C)C(=O)Nc3cc(Cl)cc(Cl)c3)[C@H]([C@H](C)O)C(=O)N1CC2`, which inhibition is on record?
A: Its inhibition is 97.5%.

Q: How did the inhibition turn out when `COC(=O)c1ccn(C(=O)c2ccc(Cl)cc2)n1` was run?
A: Its inhibition is 39.2%.

Q: With `CC(C)(C)n1nc(-c2ccc(F)cc2)c2c(N)ncnc21` as the molecule, how does the inhibition read?
A: Its inhibition is 39.3%.

Q: How did the inhibition turn out when `COc1cc(CN2C[C@@H](CO)O[C@@H](n3cnc4c(N5CCN(c6ccccc6)CC5)ncnc43)C2)cc(OC)c1OC` was run?
A: Its inhibition is 52.8%.

Q: `Cc1ccc2c(c1)C(c1ccncc1)=NNC(c1ccc(F)cc1)=N2` was tested. Which inhibition did it give?
A: The inhibition was 36.3%.

Q: With `C#CCCOC(=O)N1C2=NC(C(=O)OC)=C(C(=O)OC)[C@@H]3N(C)c4ccccc4[C@]23C[C@H]1CO` as the molecule, how does the inhibition read?
A: Its inhibition is 74.8%.

Q: How did the inhibition turn out when `Cc1cccc(-c2noc(CSc3ccccc3)n2)c1` was run?
A: The inhibition was 0.214%.

Q: Which inhibition does the source give for `COC(=O)n1c(=O)oc2ccccc21` here?
A: Its inhibition is 50%.

Q: How did the inhibition turn out when `COc1ccc([C@H]2/C=C\CN(S(C)(=O)=O)[C@@H](C)C(=O)N2Cc2ccc(F)cc2)cc1` was run?
A: The inhibition was 28.8%.

Q: With `FC(F)(F)c1cc(C(F)(F)F)c2ccc(Oc3ccccc3)nc2n1` as the molecule, how does the inhibition read?
A: Its inhibition is 22.5%.

Q: Which inhibition does the source give for `O=C(CCc1ccc(Oc2cc([N+](=O)[O-])cc([N+](=O)[O-])c2)cc1)N1CCCCCC1` here?
A: The inhibition was 75.6%.

Q: Which inhibition does the source give for `CN(C)Cc1cc(C(F)(F)F)ccc1C(O)(c1ccccc1)c1ccccc1` here?
A: Its inhibition is -5.25%.

Q: For `CC(=O)NCCNc1nc(NC(C)C)nc2ccsc12`, which inhibition is on record?
A: The inhibition was -4.88%.

Q: How did the inhibition turn out when `CCc1ccc(NC(=O)CCn2nc(C)c(S(=O)(=O)N3CCCCC3)c2C)cc1` was run?
A: Its inhibition is 51.9%.

Q: Which inhibition does the source give for `COc1ccc(CCNC(=O)c2c(O)c3cccc4c3n(c2=O)CC4)cc1OC` here?
A: Its inhibition is 37.4%.

Q: For `CC(=O)N1CCSc2ccc(S(=O)(=O)Nc3ccc(C)cc3)cc21`, which inhibition is on record?
A: Its inhibition is 47.7%.

Q: For `CCOC(=O)c1ccc(N2CCN(C(=O)c3ccccc3)CC2)c(NC(=O)c2ccco2)c1`, which inhibition is on record?
A: Its inhibition is 40.4%.

Q: For `C[C@@H](NC(=O)c1nc[nH]c1C(=O)NCc1ccccc1)c1ccccc1`, which inhibition is on record?
A: Its inhibition is 23.1%.

Q: How did the inhibition turn out when `NC(=S)NNC(=S)Nc1ccccc1` was run?
A: The inhibition was 9.47%.

Q: `CC(C)(C)N(NC(=O)Nc1ccc(Cl)cc1)C(=O)c1ccccc1` was tested. Which inhibition did it give?
A: Its inhibition is 48.3%.

Q: Which inhibition does the source give for `Oc1ccc(-c2nc3ncccn3c2Nc2ccc3c(c2)OCO3)cc1` here?
A: Its inhibition is 41.8%.

Q: How did the inhibition turn out when `Cc1ccc(C(=O)N/C(=C\c2ccc(-c3ccccc3[N+](=O)[O-])o2)C(=O)NCCCN2CCOCC2)cc1` was run?
A: The inhibition was 13.2%.

Q: `CCOc1cc(C(=O)NCCN2CCOCC2)cc(OCC)c1OCC` was tested. Which inhibition did it give?
A: The inhibition was 23.9%.

Q: Which inhibition does the source give for `C=CCN(CC=C)C(=O)C1CC(=O)N(c2ccc(Br)cc2)C1` (centres undefined) here?
A: Its inhibition is -4.22%.

Q: How did the inhibition turn out when `Cc1ccccc1-c1cnc(C(O)c2ccc(F)c(F)c2)[nH]1` (centres undefined) was run?
A: Its inhibition is 43.1%.

Q: `C=CCC1(CC=C)CCCN1C(=O)c1cc(COc2cccc(OC)c2)on1` was tested. Which inhibition did it give?
A: Its inhibition is 39.2%.

Q: With `c1ccc(OCCCN2CCCC2)cc1` as the molecule, how does the inhibition read?
A: Its inhibition is 53.9%.

Source: PubChem BioAssay AID651650 (Sanford-Burnham Center for Chemical Genomics, 2012)
